This is an account of results in publication PMC7862700, “An all-to-all approach to the identification of sequence-specific readers for epigenetic DNA modifications on cytosine”.

What all share (assay): DAPPL (digital affinity profiling via proximity ligation, sequencing); 10 mM Tris-HCl pH 7.5, 50 mM NaCl, 1 mM DTT, 4% glycerol, room temperature, 30 min; GST-TFs on glutathione beads, 16-mer random dsDNA library, 0.1% formaldehyde crosslink after washing; high values mean tight binding
Conditions in all cases: protein: recombinant; tags: N-terminal GST; dsDNA, one strand shown

One test addresses T1, FLI1 (Homo sapiens, UniProt Q01543 1-452).
T1 sequence: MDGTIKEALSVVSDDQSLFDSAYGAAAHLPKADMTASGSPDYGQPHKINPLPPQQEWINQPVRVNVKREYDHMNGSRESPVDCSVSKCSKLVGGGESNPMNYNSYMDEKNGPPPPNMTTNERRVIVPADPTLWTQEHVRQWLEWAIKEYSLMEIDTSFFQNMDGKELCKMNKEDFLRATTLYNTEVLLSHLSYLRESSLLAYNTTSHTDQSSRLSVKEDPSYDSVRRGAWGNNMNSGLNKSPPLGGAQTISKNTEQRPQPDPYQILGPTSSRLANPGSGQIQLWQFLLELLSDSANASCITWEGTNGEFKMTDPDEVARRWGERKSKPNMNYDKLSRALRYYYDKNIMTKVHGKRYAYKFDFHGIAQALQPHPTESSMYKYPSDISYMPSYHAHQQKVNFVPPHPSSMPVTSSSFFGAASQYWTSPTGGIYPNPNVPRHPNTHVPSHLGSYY
In outline:
(§1)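 After expression in yeast as GST fusions, human transcription factors were bound to glutathione beads, DNA-barcoded and mixed with a tag-only sample. The pools were incubated with 200 nmole of a 16-mer random double-stranded DNA library in Tris/NaCl/DTT/glycerol buffer (30 min, room temperature), washed and crosslinked with 0.1% formaldehyde. Proximity ligation with BsaI/T4 ligase ran for 1 h at 37 °C, before PCR amplification and sequencing on an Illumina NextSeq500. Binding signal is a hexamer's read frequency for a factor divided by its frequency for the tag-only sample.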

The next test has as its target T2, ELK1 (Homo sapiens, UniProt P19419 1-428).
T2 sequence: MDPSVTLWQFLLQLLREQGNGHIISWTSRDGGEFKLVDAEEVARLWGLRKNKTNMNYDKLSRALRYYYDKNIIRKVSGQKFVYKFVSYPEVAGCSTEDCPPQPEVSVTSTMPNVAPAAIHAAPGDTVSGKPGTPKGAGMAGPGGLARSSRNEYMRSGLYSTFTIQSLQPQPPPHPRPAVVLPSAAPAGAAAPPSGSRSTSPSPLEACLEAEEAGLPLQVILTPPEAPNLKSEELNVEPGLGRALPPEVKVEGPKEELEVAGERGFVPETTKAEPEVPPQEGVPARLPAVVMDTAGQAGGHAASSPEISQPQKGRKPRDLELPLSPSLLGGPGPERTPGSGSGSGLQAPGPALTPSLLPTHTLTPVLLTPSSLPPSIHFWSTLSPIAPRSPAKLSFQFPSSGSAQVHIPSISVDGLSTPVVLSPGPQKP
In outline:
as §1

A further test addresses T3, GABPA (Homo sapiens, UniProt Q06546 1-454).
T3 sequence: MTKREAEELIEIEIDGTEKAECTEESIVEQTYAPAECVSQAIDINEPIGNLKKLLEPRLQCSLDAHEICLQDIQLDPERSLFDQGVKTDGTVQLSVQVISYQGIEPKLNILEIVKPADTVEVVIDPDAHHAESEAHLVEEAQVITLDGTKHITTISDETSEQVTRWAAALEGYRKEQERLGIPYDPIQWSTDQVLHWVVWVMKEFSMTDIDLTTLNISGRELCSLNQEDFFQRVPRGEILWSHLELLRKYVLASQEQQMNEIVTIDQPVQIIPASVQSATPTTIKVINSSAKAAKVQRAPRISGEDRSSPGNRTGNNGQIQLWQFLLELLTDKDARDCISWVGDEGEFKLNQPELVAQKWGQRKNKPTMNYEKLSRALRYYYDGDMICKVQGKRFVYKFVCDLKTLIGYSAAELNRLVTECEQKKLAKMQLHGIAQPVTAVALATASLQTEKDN
Put shortly: as §1

The target in another test is T4, ERG (Homo sapiens, UniProt P11308 1-479).
T4 sequence: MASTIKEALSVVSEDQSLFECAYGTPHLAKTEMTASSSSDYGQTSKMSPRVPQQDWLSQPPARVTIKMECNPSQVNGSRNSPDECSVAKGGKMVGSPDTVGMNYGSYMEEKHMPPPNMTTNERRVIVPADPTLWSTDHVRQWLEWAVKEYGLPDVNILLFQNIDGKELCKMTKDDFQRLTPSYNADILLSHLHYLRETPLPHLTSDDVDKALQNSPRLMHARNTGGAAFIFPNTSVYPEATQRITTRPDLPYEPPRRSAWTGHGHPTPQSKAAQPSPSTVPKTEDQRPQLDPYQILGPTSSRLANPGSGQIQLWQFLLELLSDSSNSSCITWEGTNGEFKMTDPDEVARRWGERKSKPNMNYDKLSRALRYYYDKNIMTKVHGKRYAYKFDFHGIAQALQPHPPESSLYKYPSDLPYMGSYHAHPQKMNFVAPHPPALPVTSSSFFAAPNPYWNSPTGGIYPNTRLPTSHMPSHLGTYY
In outline:
as §1

The next test deals with ELF1 (Homo sapiens, UniProt P32519 1-619). Put shortly:
as §1

The target of the next test is T5, EHF (Homo sapiens, UniProt Q9NZC4 1-300).
T5 sequence: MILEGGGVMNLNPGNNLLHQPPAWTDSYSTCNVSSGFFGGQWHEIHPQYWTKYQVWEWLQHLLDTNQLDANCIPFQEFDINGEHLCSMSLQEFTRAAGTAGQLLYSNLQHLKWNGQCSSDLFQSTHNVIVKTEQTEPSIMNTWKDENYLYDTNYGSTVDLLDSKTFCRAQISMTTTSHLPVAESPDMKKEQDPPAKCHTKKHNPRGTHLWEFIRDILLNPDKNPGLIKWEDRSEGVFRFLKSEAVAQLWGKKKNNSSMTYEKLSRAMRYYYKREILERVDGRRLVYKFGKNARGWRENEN
Put shortly:
as §1

The target in a further test is SPI1 (Homo sapiens, UniProt P17947 1-270). Put shortly:
as §1

A further test has as its target SPIB (Homo sapiens, UniProt Q01892 1-262). Put shortly: as §1
In a further test the target is T6, ELK3 (Homo sapiens, UniProt P41970 1-407).
T6 sequence: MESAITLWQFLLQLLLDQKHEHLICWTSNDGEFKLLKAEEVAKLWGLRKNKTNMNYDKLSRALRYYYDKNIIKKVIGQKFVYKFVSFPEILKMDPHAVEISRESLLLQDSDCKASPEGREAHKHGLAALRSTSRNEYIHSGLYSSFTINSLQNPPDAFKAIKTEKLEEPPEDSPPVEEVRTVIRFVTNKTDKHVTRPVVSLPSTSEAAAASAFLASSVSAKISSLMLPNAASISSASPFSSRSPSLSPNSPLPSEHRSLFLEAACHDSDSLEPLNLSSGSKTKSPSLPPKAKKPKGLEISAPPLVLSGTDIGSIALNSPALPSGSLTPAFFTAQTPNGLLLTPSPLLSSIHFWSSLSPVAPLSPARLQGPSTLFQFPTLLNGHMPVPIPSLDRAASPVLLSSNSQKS
Put shortly:
as §1

SPIB, sequence (Q01892 whole entry): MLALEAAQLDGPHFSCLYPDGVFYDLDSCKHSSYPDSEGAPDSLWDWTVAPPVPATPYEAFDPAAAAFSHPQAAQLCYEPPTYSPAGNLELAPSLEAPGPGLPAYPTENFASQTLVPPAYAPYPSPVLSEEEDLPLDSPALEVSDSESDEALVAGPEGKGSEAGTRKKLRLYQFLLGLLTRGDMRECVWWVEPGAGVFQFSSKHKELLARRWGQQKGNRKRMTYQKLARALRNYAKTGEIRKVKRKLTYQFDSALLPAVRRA
ELF1, sequence (P32519 whole entry): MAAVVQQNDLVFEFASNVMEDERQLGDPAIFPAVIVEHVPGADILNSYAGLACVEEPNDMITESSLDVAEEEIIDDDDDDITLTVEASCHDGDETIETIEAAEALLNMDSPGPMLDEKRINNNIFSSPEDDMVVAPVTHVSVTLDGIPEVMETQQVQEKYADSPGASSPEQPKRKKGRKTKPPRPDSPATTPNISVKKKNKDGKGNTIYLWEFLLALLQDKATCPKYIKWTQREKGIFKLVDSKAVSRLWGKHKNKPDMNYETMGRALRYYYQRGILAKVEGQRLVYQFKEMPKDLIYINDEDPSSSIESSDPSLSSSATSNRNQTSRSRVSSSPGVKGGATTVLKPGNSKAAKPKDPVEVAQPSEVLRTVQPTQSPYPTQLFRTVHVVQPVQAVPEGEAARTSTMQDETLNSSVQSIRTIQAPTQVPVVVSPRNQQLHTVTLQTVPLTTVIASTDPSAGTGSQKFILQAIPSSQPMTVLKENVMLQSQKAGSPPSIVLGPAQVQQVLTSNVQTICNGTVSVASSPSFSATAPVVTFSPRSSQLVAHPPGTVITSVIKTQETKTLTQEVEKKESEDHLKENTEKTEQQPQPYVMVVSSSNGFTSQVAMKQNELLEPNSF

For the sequence CTCACA, the binding signal with FLI1 was 1.29 fold enrichment (6-mer frequency, TF over GST control); with ELK1, 1.3 fold enrichment (6-mer frequency, TF over GST control); with GABPA it was 1.38 fold enrichment (6-mer frequency, TF over GST control); with ERG, 1.34 fold enrichment (6-mer frequency, TF over GST control); with ELF1, 1.35 fold enrichment (6-mer frequency, TF over GST control); in the test with EHF it was 1.42 fold enrichment (6-mer frequency, TF over GST control). Also, the binding signal with SPI1 is 1.27 fold enrichment (6-mer frequency, TF over GST control); with SPIB, 1.38 fold enrichment (6-mer frequency, TF over GST control); with ELK3 it was 1.41 fold enrichment (6-mer frequency, TF over GST control).
As for ATTTAG, the binding signal was 1.13 fold enrichment (6-mer frequency, TF over GST control) with FLI1; 1.07 fold enrichment (6-mer frequency, TF over GST control) with ELK1; 1.27 fold enrichment (6-mer frequency, TF over GST control) with GABPA; 1.02 fold enrichment (6-mer frequency, TF over GST control) in the test with ERG; 1.15 fold enrichment (6-mer frequency, TF over GST control) with ELF1; 1.14 fold enrichment (6-mer frequency, TF over GST control) with EHF. The binding signal was 1.11 fold enrichment (6-mer frequency, TF over GST control) with SPI1; 1.16 fold enrichment (6-mer frequency, TF over GST control) with SPIB; 1.09 fold enrichment (6-mer frequency, TF over GST control) with ELK3.
Take CGACAA: the binding signal with FLI1 was 1.17 fold enrichment (6-mer frequency, TF over GST control); with ELK1 it was 1.09 fold enrichment (6-mer frequency, TF over GST control); with GABPA, 1.26 fold enrichment (6-mer frequency, TF over GST control); in the test with ERG, 1.17 fold enrichment (6-mer frequency, TF over GST control); with ELF1, 1.21 fold enrichment (6-mer frequency, TF over GST control); with EHF it was 1.24 fold enrichment (6-mer frequency, TF over GST control). Moreover, the binding signal in the test with SPI1 is 1.12 fold enrichment (6-mer frequency, TF over GST control); with SPIB, 1.2 fold enrichment (6-mer frequency, TF over GST control); with ELK3, 1.07 fold enrichment (6-mer frequency, TF over GST control).
As to AATTAA, the binding signal with FLI1 was 1.26 fold enrichment (6-mer frequency, TF over GST control); with ELK1 it was 1.2 fold enrichment (6-mer frequency, TF over GST control); with GABPA, 1.22 fold enrichment (6-mer frequency, TF over GST control); with ERG, 1.26 fold enrichment (6-mer frequency, TF over GST control); with ELF1, 1.27 fold enrichment (6-mer frequency, TF over GST control); with EHF it was 1.22 fold enrichment (6-mer frequency, TF over GST control). Further, the binding signal in the test with SPI1 was 1.26 fold enrichment (6-mer frequency, TF over GST control); with SPIB, 1.21 fold enrichment (6-mer frequency, TF over GST control); in the test with ELK3, 1.31 fold enrichment (6-mer frequency, TF over GST control).
For the sequence CTCATT, the binding signal with FLI1 was 1.45 fold enrichment (6-mer frequency, TF over GST control); with ELK1, 1.32 fold enrichment (6-mer frequency, TF over GST control); in the test with GABPA it was 1.44 fold enrichment (6-mer frequency, TF over GST control); with ERG, 1.38 fold enrichment (6-mer frequency, TF over GST control); in the test with ELF1, 1.55 fold enrichment (6-mer frequency, TF over GST control); with EHF it was 1.57 fold enrichment (6-mer frequency, TF over GST control). In addition, the binding signal with SPI1 was 1.82 fold enrichment (6-mer frequency, TF over GST control); with SPIB it was 1.61 fold enrichment (6-mer frequency, TF over GST control); in the test with ELK3 it was 1.12 fold enrichment (6-mer frequency, TF over GST control).
For the sequence TGTATG, the binding signal is 1.31 fold enrichment (6-mer frequency, TF over GST control) in the test with FLI1; 1.16 fold enrichment (6-mer frequency, TF over GST control) in the test with ELK1; 1.25 fold enrichment (6-mer frequency, TF over GST control) in the test with GABPA; 1.14 fold enrichment (6-mer frequency, TF over GST control) in the test with ERG; 1.23 fold enrichment (6-mer frequency, TF over GST control) with ELF1; 1.2 fold enrichment (6-mer frequency, TF over GST control) in the test with EHF. Besides, the binding signal in the test with SPI1 is 1.18 fold enrichment (6-mer frequency, TF over GST control); with SPIB, 1.16 fold enrichment (6-mer frequency, TF over GST control); in the test with ELK3, 1.22 fold enrichment (6-mer frequency, TF over GST control).
On to TAATTT, for which the binding signal is 1.35 fold enrichment (6-mer frequency, TF over GST control) in the test with FLI1; 1.28 fold enrichment (6-mer frequency, TF over GST control) with ELK1; 1.5 fold enrichment (6-mer frequency, TF over GST control) in the test with GABPA; 1.4 fold enrichment (6-mer frequency, TF over GST control) in the test with ERG; 1.41 fold enrichment (6-mer frequency, TF over GST control) with ELF1; 1.41 fold enrichment (6-mer frequency, TF over GST control) with EHF. The binding signal is 1.38 fold enrichment (6-mer frequency, TF over GST control) with SPI1; 1.5 fold enrichment (6-mer frequency, TF over GST control) with SPIB; 1.52 fold enrichment (6-mer frequency, TF over GST control) with ELK3.
With TTTTGC, the binding signal in the test with FLI1 was 1.51 fold enrichment (6-mer frequency, TF over GST control); with ELK1 it was 1.39 fold enrichment (6-mer frequency, TF over GST control); with GABPA, 1.38 fold enrichment (6-mer frequency, TF over GST control); with ERG, 1.26 fold enrichment (6-mer frequency, TF over GST control); with ELF1 it was 1.42 fold enrichment (6-mer frequency, TF over GST control); in the test with EHF, 1.28 fold enrichment (6-mer frequency, TF over GST control). Moreover, the binding signal with SPI1 is 1.43 fold enrichment (6-mer frequency, TF over GST control); with SPIB, 1.45 fold enrichment (6-mer frequency, TF over GST control); with ELK3 it was 1.42 fold enrichment (6-mer frequency, TF over GST control).
